Screening results (PubChem BioAssay)
PGC1a acetyl inh: lowers PGC1a acetylation signal in U2OS cells. AlphaScreen anti-acetyl-lysine; with virally co-expressed GCN5 acetyltransferase. inhibition, % at 15.6 µM. AID 651687. 350,000 tested, 0.17% active;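 active means every replicate shows inhibition of at least 40%; inconclusive means mean inhibition at least 40% but some replicate below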
PAX8 inh HTS: inhibitors of PAX8 transcriptional activity in RMG-I cells; RMG-I TPO-luciferase reporter, SteadyGlo, 24 h; 360,000 tested, 1.2% active; inhibition, % at 12.6 µM;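 active means mean replicate inhibition at least 60% with every replicate also reaching 60%; inconclusive means only one of the two criteria is met; inactive means mean below 60% and not all replicates reaching 60%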;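 further: luciferase light reporting Pax8 driven TPO promoter activity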
LGR2 inh: Drosophila LGR2 receptor signaling inhibition. HEK293 LGR2, CRE-luciferase, bursicon-stimulated, 4 h. inhibition, % at 9.99 µM. 380,000 tested, 0.35% active;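 active means drop in luminescence signal, shown as inhibition above about 50% in the replicate tests, limit read from the data, passing the limit was not always enough; inconclusive means probably only some replicates passing the limit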;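 further: agonist challenge used bursicon conditioned medium at about half maximal strength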
EBV LMP1 NFkB: reduces LMP1-driven NF-kappaB luciferase signal | LMP1-induced NF-kappaB luciferase reporter cells, luminescence | 350,000 tested, 0.69% active | AID 504558 | inhibition, % at 12.5 µM; in the data active means inhibition above about 41%; inconclusive means no clear call, values can overlap the other calls
EWS-Fli block: EWS/Fli transcriptional activity inhibition; A673 NR0B1-luciferase reporter, viability-normalised; inhibition, % at 12.6 µM; 350,000 tested, 0.67% active; AID 651661;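 active means mean inhibition of at least 50% after viability correction, with every replicate also passing that limit; inconclusive means mean reaches 50% but only one of two replicates passes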;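 further: firefly luciferase signal divided by Alamar Blue viability fluorescence both relative to DMSO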
MITF TRPM1 inh: MITF TRPM1 promoter inhibition in SK-MEL-5 cells; SK-MEL-5 TRPM1 promoter luciferase, 24 h; inhibition, % at 12.5 µM; 330,000 tested, 0.83% active;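 active means mean inhibition across replicates of 60% or more, whatever share of single replicates reaches that level; inconclusive means some that reach 60%, reason not given; inactive means mean inhibition across replicates below 60%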
Hits are given with their value; n = inactive; u = inconclusive; x = no result shown; ! = repeats disagree. A selection: hits, their analogues and other compounds. The true share with any hit is near 2.2%.

SMILES | PGC1a acetyl inh | PAX8 inh HTS | LGR2 inh | EBV LMP1 NFkB | EWS-Fli block | MITF TRPM1 inh
O=C(C[C@H]1CC[C@@H]2[C@H](COC[C@@H](O)CN2Cc2ccc3c(c2)OCO3)O1)Nc1ccc(-c2ccccc2)cc1 | n | n | n | x | n | x
COc1ccccc1C(=O)NNC(=S)NC(=O)c1cc(OC)c(OC)c(OC)c1 | x | 62.6 | n | n | n | n
COc1ccc(NC(=O)N[C@@H]2CC[C@H](CCn3cc(-c4ccccc4F)nn3)O[C@H]2CO)cc1 | 62 | n | n | x | n | x
CC=Cc1ccc2n(c1=O)C[C@@H]1[C@@H](CO)[C@H](C(=O)N3CCc4ccccc4C3)N[C@H]21 (mixture of isomers) | x | x | n | x | n | x
COc1ccccc1C(=O)Nc1c[nH]c(=O)[nH]c1=O | n | n | n | 52.5 | n | n
O=[N+]([O-])c1ccc(/C=N/N=C/c2ccc([N+](=O)[O-])o2)o1 | x | n | 82.4 | n | u | 87.0
CCCC(=O)Nc1ccc2c(c1)C(=O)N(C)C[C@H](OC)[C@H](C)CN(Cc1nccs1)[C@@H](C)CO2 | n | n | n | x | n | x
C[C@H](CO)N1C[C@H](C)[C@H](CN(C)S(=O)(=O)c2cccc(F)c2)OCc2ccccc2-c2c(n(C)c3ccccc23)C1=O | n | 104 | n | n | n | x
O=C(C[C@@H]1CC[C@@H]2[C@H](COC[C@@H](O)CN2CC2CCOCC2)O1)N1CCOCC1 | n | n | n | x | n | x
CC[C@H](C)Cc1cn([C@@H](CCCCNC(=O)OC(C)(C)C)C(=O)NCCCCCCCCCCC(=O)N2CCN(C(=O)OC(C)(C)C)CC2)nn1 | n | n | x | n | n | 68.2
Cc1ccc(NC(=O)Cn2c(=O)n(CCCC(=O)NCc3ccco3)c(=O)c3ccccc32)cc1 | n | x | n | n | x | n
COc1ccc(Nc2ncnc3scc(-c4ccc(OC)cc4)c23)cc1 | x | n | n | n | 64.7 | n
C/C(=N\NC(=O)c1ccccc1Cl)c1ccccn1 | x | n | n | n | n | n
c1ccc(-c2nnc(-c3ccccn3)nn2)nc1 | n | n | n | n | n | n
COc1ccc(C(=O)Nc2nc3ccccc3s2)c(OC)c1 | x | 105.9 | 102.9 | 85.2 | 91.3 | 83.7
CC(C)Cc1ccc(C(C)C(N)=NCCc2ccccc2)cc1 (configuration not stated) | x | n | n | n | n | 71
COc1cccc(NC(=O)N[C@@H]2CC[C@@H](CC(=O)NCc3ccncn3)O[C@H]2CO)c1 | n | n | n | x | n | x
O=C(C[C@H]1CC[C@H]2[C@@H](COC[C@H](O)CN2Cc2cc(F)cc(F)c2)O1)NC1CCCC1 | n | n | n | x | n | x
O=C(COc1ccc(/C=N/NC(=O)C(=O)N2CCCCCC2)cc1)Nc1ccccc1Cl | n | 78.0 | n | n | n | n
N#Cc1cccc(-c2ccc(C3[C@H]4CNC[C@@H]3N4S(=O)(=O)c3cccc(F)c3)cc2)c1 (some centres not stated) | n | n | n | x | n | x
O=C1/C(=C/c2ccccc2F)SC(=S)N1CC(=O)N1CCCCC1c1cccnc1 (configuration not stated) | n | 100 | n | n | n | n
C#CC(=O)N(c1cc(OC)ccc1OC)C(C(=O)NC1CCCC1)c1cccs1 (configuration not stated) | 88 | x | x | 73 | x | x
Cc1noc(C)c1NC(=O)N(C)C[C@H]1Oc2ccc(NC(=O)CCCCCC(=O)Nc3ccccc3N)cc2CC(=O)N([C@@H](C)CO)C[C@@H]1C | n | n | n | x | n | x
Cc1ccoc1C(=O)Nc1ccc(CC(=O)O)cc1 | n | n | x | 44.3 | x | n
CCn1c2ccccc2c2cc(NC(=O)CSc3nnc(-c4ccc(OC)c(OC)c4)n3N)ccc21 | n | n | x | n | x | n
SMILES | PGC1a acetyl inh | PAX8 inh HTS | LGR2 inh | EBV LMP1 NFkB | EWS-Fli block | MITF TRPM1 inh
C[C@H]1CN([C@@H](C)CO)C(=O)c2cc(NC(=O)Cc3ccccc3)ccc2O[C@@H]1CN(C)Cc1ccc(Oc2ccccc2)cc1 | n | x | n | x | n | x
Cc1ccc(-n2ncc(C(=O)Nc3cc(Cl)cc(Cl)c3)c2C2CCNCC2)cc1C | x | n | n | n | 62 | 85
O=C(C[C@H]1CC[C@@H]2[C@H](COC[C@H](O)CN2C(=O)c2ccc3c(c2)OCO3)O1)NC1CCCC1 | n | n | n | x | n | x
COc1ccc(C(=O)N2C=Cc3ccccc3C2C#N)cc1 (configuration not stated) | x | n | n | n | n | x
CN(C)Cc1cn(CC[C@@H]2CC[C@@H](NC(=O)Nc3ccccc3F)[C@H](CO)O2)nn1 | n | n | n | x | n | x
COc1ccc(C2NC3=C(CCC3)C3(C#N)C(OC)(OC)N=C(N)C23C#N)cc1 (configuration not stated) | u | x | x | 62.4 | x | 79.8
C/C(=N\OC(=O)c1ccc(Br)cc1)c1ccccn1 | x | n | n | n | n | n
Cc1ccc(-c2nnn(CC(=O)N(Cc3cccs3)C(C(=O)NC3CCCC3)c3ccncc3)n2)cc1 (configuration not stated) | n | x | n | n | x | 73
C[C@H](CO)N1C[C@H](C)[C@H](CN(C)Cc2ccc(C(F)(F)F)cc2)Oc2ccc(NS(=O)(=O)c3ccc(Cl)cc3)cc2CC1=O | n | n | n | x | 59.2 | x
CO[C@@H]1CN(C)C(=O)c2cc(NC(=O)Nc3cccc(F)c3)ccc2OC[C@@H](C)N(C(=O)C2CC2)C[C@@H]1C | n | n | n | x | n | x
C[C@@H]1CN([C@H](C)CO)C(=O)Cc2cc(NC(=O)Cc3ccccc3)ccc2O[C@@H]1CN(C)Cc1ccc(C(=O)Nc2ccccc2N)cc1 | n | n | n | x | n | x
CC1=CC(=O)C(C(C)C)=C/C1=N/OS(=O)(=O)c1ccccc1 | n | 94 | x | n | n | n
Cc1ccc(Nc2nc(N)c3ccccc3n2)cc1C | n | n | 80.6 | n | n | n
C[C@@H]1CN([C@H](C)CO)C(=O)c2c(c3ccccc3n2C)-c2ccccc2CO[C@@H]1CN(C)S(=O)(=O)c1cccc(F)c1 | n | n | n | x | n | x
O=C(Nc1nc(-c2ccccc2)cs1)c1ccc(N2CCOCC2)c([N+](=O)[O-])c1 | n | x | x | n | x | 80
CC(C)C(=O)Nc1ccc2c(c1)C(=O)N(C)[C@H]1CC[C@H](CC(=O)NCc3ccccc3F)O[C@H]1CO2 | n | n | n | x | n | x
N/C(=N\OC(=O)c1ccc(Cl)cc1Cl)c1ccc(Cl)cc1 | n | x | x | n | x | n
COC(=O)C1=C(C)N(Cc2ccc(C(F)(F)F)cc2)C(=NCc2ccccc2)NC1c1ccc(C(F)(F)F)cc1 (configuration not stated) | x | 84.4 | u | x | n | x
C[C@H]1CN([C@@H](C)CO)C(=O)c2c(c3ccccc3n2C)-c2ccccc2CO[C@@H]1CN(C)S(=O)(=O)c1cccc(F)c1 | n | 102 | n | x | n | x
N#C[C@H]1[C@@H](c2ccccc2C2=CCCCC2)[C@H](CO)N1S(=O)(=O)c1cccc(F)c1 | n | x | n | x | n | x
Cc1ccc(NC(=O)C[n+]2cc(-c3ccc(C)cc3)n3c2CCC3)cc1 | n | n | x | n | n | n
